The nature of experiment [1]: qHTS Assay for Identifying Gametocytocidal Compounds (AID 743244; active = well fitted curve in the direction sought with a large enough effect; an effect the other way counts as inactive or inconclusive; note: potency is the fitted concentration of half-maximal effect;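 for max response: % is set by controls: 0 for no effect and ±100 for the full control effect; actives lower the fluorescent signal which means gametocytes are killed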). The settings on record: P. falciparum 3D7 stage III-V gametocytes, alamarBlue, 72 h; max response: stronger effect = lower value. Put shortly: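 Compounds are pinned into medium, gametocytes (stage III–V, 3D7, 20,000 cells/well) added, and plates held 72 h at 37 °C in 5% CO2. AlamarBlue follows for 24 h before fluorescence reading.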
For orientation: qHTS replaces the single test concentration by a dilution series.

Experiment [2] is described as follows: qHTS profiling for inhibitors of Plasmodium falciparum (3D7) proliferation (AID 743322).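 Note: infected erythrocytes exposed to compound for 72 h before lysis; 100% = DMSO vehicle wells and 0% = 0.29 µM artemisinin.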 The following applies: P. falciparum 3D7 proliferation; at 28.7 µM (top of the series) unless noted. The essentials: (§1)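 Erythrocytes infected with P. falciparum (0.3% parasitemia, 2.5% hematocrit) incubated with compounds 72 h at 37 C, 5% CO2. Lysis with saponin/Triton buffer containing SYBR Green I, overnight at room temperature in the dark; DNA fluorescence (485/535 nm) normalised to 0.29 uM artemisinin and DMSO.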

Experiment [3] is described as follows: qHTS profiling for inhibitors of Plasmodium falciparum (DD2) proliferation (AID 743323). The settings on record: lower = more inhibition; at 28.7 µM (top of the series) unless noted. The essentials:
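Parasite proliferation measured via DNA-dye fluorescence, as uninfected erythrocytes lack DNA. Cultures at 0.3% parasitemia and 2.5% hematocrit incubated 72 h with compound; signal scaled between vehicle and 0.29 uM artemisinin wells.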

Experiment [4] is described as follows: qHTS profiling for inhibitors of Plasmodium falciparum (HB3) proliferation (AID 743324; active = well fitted curve in the direction sought with a large enough effect; an effect the other way counts as inactive or inconclusive;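 note: 100% = DMSO vehicle wells and 0% = artemisinin-treated control wells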). The settings on record: Plasmodium falciparum HB3 blood-stage proliferation; at 28.7 µM (top of the series) unless noted. The essentials:
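P. falciparum HB3 grown in erythrocytes (0.3% parasitemia, 2.5% hematocrit final) with compound for 72 h at 37 C, 5% CO2. Parasite DNA detected by SYBR Green after saponin/triton lysis overnight; normalized to 0.29 uM artemisinin and DMSO.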

Experiment [5] can be described thus: qHTS profiling of the MIPE4 collection as inhibitors of Plasmodium falciparum (3D7) proliferation (AID 743344).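 Note: scaled between DMSO vehicle wells and 0.29 µM artemisinin as full inhibition.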 The following applies: P. falciparum 3D7 in erythrocytes, SYBR Green DNA fluorescence, 72 h; at 28.5 µM (top of the series) unless noted. The essentials: as §1
Experiment [6] can be described thus: qHTS profiling of the MIPE4 collection as inhibitors of Plasmodium falciparum (DD2) proliferation (AID 743345). The following applies: P. falciparum Dd2 in erythrocytes, SYBR Green DNA, 72 h; at 28.5 µM (top of the series) unless noted. The essentials:
as §1

Experiment [7] is described as follows: qHTS profiling of the MIPE4 collection as inhibitors of Plasmodium falciparum (DD2) proliferation (Rep 2) (AID 743346). The following applies: P. falciparum Dd2 in erythrocytes, SYBR Green DNA, 72 h; at 28.5 µM (top of the series) unless noted. Put shortly: as §1
Experiment [8] is described as follows: qHTS profiling of the MIPE4 collection as inhibitors of Plasmodium falciparum (HB3) proliferation (AID 743347).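 Note: plate controls were DMSO vehicle wells for no effect and artemisinin wells for full effect.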 The following applies: P. falciparum HB3 in erythrocytes, SYBR Green DNA, 72 h; at 28.5 µM (top of the series) unless noted. The essentials: as §1

Several values for one entry are separate records, joined by “and”; a condition that tells them apart may be missing. Identical values can stand only once. Inconclusive results are not listed. Activity calls are given as the source filed them. Unless noted, the rule behind the calls is not given here.

Consider `CCOC(=O)N[C@@H]1CC[C@@H]2[C@@H](C1)C[C@H]1C(=O)O[C@H](C)[C@H]1[C@@H]2C=Cc1ccc(-c2cccc(F)c2)cn1`, for which the max response in experiment [1] is -4.74% (inactive). The same compound came in with a remaining parasite growth % (stronger effect = lower value) in experiment [2] of 1.23%. This compound also gave an activity, percent of control in experiment [3] of 7.47%. Also, the remaining proliferation (% of control), lower = more inhibition in experiment [4] amounted to 0.902%. Moreover, in experiment [5], the parasite growth, % of DMSO control stood at 7.63%. The compound also returned a parasite growth remaining, % of DMSO control (lower = more inhibition) in experiment [6] of 45%. Moreover, the parasite growth, % of control (lower = inhibition) in experiment [7] was 22%. The growth, % of control in experiment [8] came out at 5.21%.
For the compound `CCC(C)n1ncn(-c2ccc(N3CCN(c4ccc(OC[C@H]5CO[C@](Cn6cncn6)(c6ccc(Cl)cc6Cl)O5)cc4)CC3)cc2)c1=O` (stereo partly specified), in experiment [1], the max response was 3.11% (inactive). The same compound displayed a remaining parasite growth % (stronger effect = lower value) in experiment [2] of 3.74%. The same compound displayed an activity, percent of control in experiment [3] of 7.7%. In addition, in experiment [4], the remaining proliferation (% of control), lower = more inhibition stood at 2.67%. Further, in experiment [5], the parasite growth, % of DMSO control was determined as 5.41%. In addition, the parasite growth remaining, % of DMSO control (lower = more inhibition) in experiment [6] was found to be 8.47%. Moreover, in experiment [7], the parasite growth, % of control (lower = inhibition) was found to be 37.4%. In experiment [8], this compound gave a growth, % of control of 4.47%.
Regarding `CC(=O)NC(C)c1ccc(Oc2ccc(OC(C)C)cc2)cc1` (stereo unspecified), in experiment [1], the max response is -4.97% (inactive). Also, the remaining parasite growth % (stronger effect = lower value) in experiment [2] is 69.9%. Further, the activity, percent of control in experiment [3] came out at 93.5%. In addition, the remaining proliferation (% of control), lower = more inhibition in experiment [4] was 95.2%. Further, the parasite growth, % of DMSO control in experiment [5] is 23.1%. The parasite growth remaining, % of DMSO control (lower = more inhibition) in experiment [6] was found to be 10.5%. Also, in experiment [7], the parasite growth, % of control (lower = inhibition) came to 8.63%. For the same compound, in experiment [8], the growth, % of control was determined as 20.1%.
For the compound `C[C@H](NC(=O)Cc1cc(F)cc(F)c1)C(=O)N[C@@H]1C(=O)N(C)c2ccccc2-c2ccccc21`, in experiment [1], the max response was -14.2% (inactive). Besides, the remaining parasite growth % (stronger effect = lower value) in experiment [2] came out at 7.69%. In experiment [3], the activity, percent of control was determined as 7.48%. Further, the remaining proliferation (% of control), lower = more inhibition in experiment [4] is 6.09%. The same compound had a parasite growth, % of DMSO control in experiment [5] of 10.3%. Further, the parasite growth remaining, % of DMSO control (lower = more inhibition) in experiment [6] is 12.1%. Besides, the parasite growth, % of control (lower = inhibition) in experiment [7] stood at 12.3%. In experiment [8], this compound gave a growth, % of control of 3.07%.
On to `Cn1cnc2c(F)c(Nc3ccc(Br)cc3Cl)c(C(=O)NOCCO)cc21`, for which the max response in experiment [1] was 17.6% (inactive). Also, the remaining parasite growth % (stronger effect = lower value) in experiment [2] amounted to 91.2%. In experiment [3], this compound yielded an activity, percent of control of 90.2%. Also, in experiment [4], the remaining proliferation (% of control), lower = more inhibition worked out at 94.6%. Further, the parasite growth, % of DMSO control in experiment [5] is 58.2%. Besides, in experiment [6], the parasite growth remaining, % of DMSO control (lower = more inhibition) amounted to 95.9%. Also, the parasite growth, % of control (lower = inhibition) in experiment [7] was 57.1%.
Take `CNCc1ccc(-c2[nH]c3cc(F)cc4c3c2CCNC4=O)cc1`: the Potency in experiment [1] was 29.6 µM (active). Moreover, the remaining parasite growth % (stronger effect = lower value) in experiment [2] is 28.7%. In experiment [3], the activity, percent of control is 77.5%. The compound further came in with a remaining proliferation (% of control), lower = more inhibition in experiment [4] of 54%. This compound also had a parasite growth, % of DMSO control in experiment [5] of 47.4%. Besides, the parasite growth remaining, % of DMSO control (lower = more inhibition) in experiment [6] amounted to 85%. The parasite growth, % of control (lower = inhibition) in experiment [7] was found to be 51.1%. Further, the growth, % of control in experiment [8] turned out to be 18.7%.
As for `COc1ccccc1[C@H](c1cccc2ccccc12)[C@@](C)(C#N)C(=O)N1CCC(c2cccc(C(F)(F)F)c2)CC1`, the max response in experiment [1] was -0.358% (inactive). Also, the remaining parasite growth % (stronger effect = lower value) in experiment [2] came out at 1.65%. The activity, percent of control in experiment [3] was 1.44%. The same compound displayed a remaining proliferation (% of control), lower = more inhibition in experiment [4] of 0.956%. For the same compound, the parasite growth, % of DMSO control in experiment [5] was 5.47%. In experiment [6], this compound yielded a parasite growth remaining, % of DMSO control (lower = more inhibition) of 8.96%. Moreover, the parasite growth, % of control (lower = inhibition) in experiment [7] was 9.97%. In experiment [8], this compound displayed a growth, % of control of 6.38%.
Consider `O=c1ncn2nc(Sc3ccc(F)cc3F)ccc2c1-c1c(Cl)cccc1Cl`, for which the max response in experiment [1] is 5.63% (inactive). Also, in experiment [2], the remaining parasite growth % (stronger effect = lower value) worked out at 32.8%. The activity, percent of control in experiment [3] is 80.3%. Moreover, in experiment [4], the remaining proliferation (% of control), lower = more inhibition stood at 23.8%. The parasite growth, % of DMSO control in experiment [5] was 17.6%. This compound also had a parasite growth remaining, % of DMSO control (lower = more inhibition) in experiment [6] of 76.3%. For the same compound, in experiment [7], the parasite growth, % of control (lower = inhibition) was determined as 18.7%. The growth, % of control in experiment [8] was 13.6%.
`N#Cc1ccc(C(c2ccc(C#N)cc2)n2cncn2)cc1`: in experiment [1], the max response was 16.5% (inactive) and 0.241% (inactive). The same compound returned a remaining parasite growth % (stronger effect = lower value) in experiment [2] of 85.5%. Besides, in experiment [3], the activity, percent of control was determined as 86.6%. Also, in experiment [4], the remaining proliferation (% of control), lower = more inhibition stood at 95.8%. In experiment [5], this compound gave a parasite growth, % of DMSO control of 89.2%. The parasite growth remaining, % of DMSO control (lower = more inhibition) in experiment [6] was 93.7%. Besides, the parasite growth, % of control (lower = inhibition) in experiment [7] came to 123%. Further, the growth, % of control in experiment [8] turned out to be 101%.
`Cc1c(CCOc2ccc(C(=O)O)cc2)c2cc(Cl)ccc2n1C(c1ccccc1)c1ccccc1`: in experiment [1], the max response is 6.58% (inactive). Moreover, the remaining parasite growth % (stronger effect = lower value) in experiment [2] amounted to 84.7%. The compound also returned an activity, percent of control in experiment [3] of 81.3%. Further, the remaining proliferation (% of control), lower = more inhibition in experiment [4] came out at 23.4%. Also, the parasite growth, % of DMSO control in experiment [5] stood at 30.6%. In addition, in experiment [6], the parasite growth remaining, % of DMSO control (lower = more inhibition) was determined as 70.3%. Also, in experiment [7], the parasite growth, % of control (lower = inhibition) is 41.9%.
With `Cc1cc([C@@H](C)Nc2ccccc2C(=O)O)c2nc(N3CCOCC3)cc(=O)n2c1`, the max response in experiment [1] was -4.48% (inactive). Moreover, the remaining parasite growth % (stronger effect = lower value) in experiment [2] is 50.6%. In experiment [3], this compound yielded an activity, percent of control of 29.8%. In experiment [4], this compound had a remaining proliferation (% of control), lower = more inhibition of 31.4%. In addition, the parasite growth, % of DMSO control in experiment [5] was 5.01% [at 57.5 µM]. In experiment [6], this compound returned a parasite growth remaining, % of DMSO control (lower = more inhibition) of 16.9% [at 57.5 µM]. Moreover, the parasite growth, % of control (lower = inhibition) in experiment [7] stood at 7.39% [at 57.5 µM]. This compound also yielded a growth, % of control in experiment [8] of 3.82% [at 57.5 µM].

(Values after PubChem BioAssay (NCATS).)
